Data on 40 molecules can be found in PubChem BioAssay (NCATS).

Where “and” joins values, the source holds several entries; their conditions need not be identical. Equal values may be shown once. Inconclusive results are not listed. Values without a mark were called inactive. Calls of active or inactive are those of the source. The call rests on the fitted dose curve. Numbered stars: 1 amine (or outer) side, 2 acyl side, 3 side chain; on linkers, the order of the positions; unused ones are H or OH. Bridge positions count the residues as written; N and C are the ends. Square brackets hold non-standard residues; d marks the D form. Peptide text beside a SMILES is read from it. I, II: the chains in the order shown. Actinocin(9to1) = Cc1c2oc3c(C)ccc(C(=O)[*:1])c3nc-2c(C(=O)[*:2])c(N)c1=O; aThr = C[C@H](O)[C@H](N)C(=O)O; NMeV = CN[C@H](C(=O)O)C(C)C; Sar = CNCC(=O)O
Potency means the concentration at half of the fitted maximal effect.

Cytochrome P450 1A2 (Homo sapiens), sequence (P05177 whole entry, looked up): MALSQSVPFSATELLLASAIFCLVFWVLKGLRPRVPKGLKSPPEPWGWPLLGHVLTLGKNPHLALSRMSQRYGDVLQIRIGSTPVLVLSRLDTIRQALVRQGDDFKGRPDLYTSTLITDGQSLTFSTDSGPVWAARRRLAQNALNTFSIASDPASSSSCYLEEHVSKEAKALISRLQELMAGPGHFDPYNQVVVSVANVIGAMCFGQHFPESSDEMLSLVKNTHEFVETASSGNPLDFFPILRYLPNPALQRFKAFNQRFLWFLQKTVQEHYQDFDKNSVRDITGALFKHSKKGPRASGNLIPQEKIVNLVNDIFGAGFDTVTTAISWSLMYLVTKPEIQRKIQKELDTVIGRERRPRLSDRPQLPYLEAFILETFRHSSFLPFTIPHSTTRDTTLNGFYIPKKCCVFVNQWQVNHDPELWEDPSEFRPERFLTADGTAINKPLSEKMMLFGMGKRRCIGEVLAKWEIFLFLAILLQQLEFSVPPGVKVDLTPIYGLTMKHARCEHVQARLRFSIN

The test has as its target Cytochrome P450 1A2 (Homo sapiens) (UniProt P05177). The experiment in a line: p450-cyp1a2 (AID 410).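 On activity change, negative = inhibition: -100% = full effect of reference inhibitor.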 Conditions: recombinant CYP1A2, luciferin-ME demethylation, luminescence; series mostly up to 57 µM; activity change, negative = inhibition: at the top concentration. The protocol:
The P450 gene superfamily is involved in metabolism and the clearance of xenobiotics. This assay used human CYP1A2 to measure the demethylation of luciferin 6' methyl ether (Luciferin-ME; Promega-Glo) to luciferin. The luciferin is then measured by luminescence after the addition of a luciferase detection regeant. Luciferin-ME concentration in the assay was equal to its Km for CYP1A2.
NCGC Assay Protocol Summary:
Two uL of enzyme and substrate mix (final concentrations: 20nM CYP1A2, 100uM Luciferin-ME, 100mM KPO4) were dispensed into a white, solid bottom 1536-well microtiter plate. 23nL of compound was transferred by a pin tool. The plate was incubated at room temperature for 10 min. Two uL of an NADPH regeneration solution (Promega supplied reagent) was dispensed and the reaction was allowed to continue for 60 min at room temperature. Then the reaction was stopped by reconstituted detection reagent. After another 20 min of incubation the plate was read on the ViewLux (Perkin Elmer) at 60 sec exposure and 2x2 binning. This protocol was carried out with Promega-Glo reagents and further information can be found at http://www.promega.com/tbs/tb325/tb325.pdf. Data were normalized to the to AC100 inhibition (57 uM furafylline).
As for `CC[N+](CC)(CC)CC`, the “activity change, negative = inhibition” value is 11.2%. For the molecule `CO[C@]1(C2=NCCN2)COc2ccccc2O1`, the “activity change, negative = inhibition” value is -19%.

As for `Cc1cccc([C@@H]2CN(C)CCc3c2cc(O)c(O)c3Cl)c1`, the “activity change, negative = inhibition” value is -2.6%.

With `N[C@@H](C(=O)O)c1ccc(C(=O)O)c(C(=O)O)c1`, the Potency entry is “inactive”. On the same count and under the same terms, the value for `CNCC[C@H](Oc1ccccc1OC)c1ccccc1` was 12.6 µM (active) and 10 µM (active) and 15.8 µM (active); that for `C[C@H](NC[C@H](O)CP(=O)(O)CC1CCCCC1)c1ccc(Cl)c(Cl)c1` was 39.8 µM (active). The same measure, in the same setting: the value for `O=C1C(c2ccccn2)=[N+]([O-])c2ccccc21` was 0.158 µM (active). For `COc1ccc2c(c1)CCC1[C@@H]2CCC2(C)[C@@H](NCCCCCCN3C(=O)C=CC3=O)CC[C@@H]12` (stereo not given in full), the “activity change, negative = inhibition” value was -3.2%. On the same count and under the same terms, the value for `CN1CCN(CCC=C2c3ccccc3Sc3ccc(S(=O)(=O)N(C)C)cc32)CC1` was -7.3%. As to `OCCNCCCOc1cccc(Cl)c1Cl`, the Potency was 0.2 µM (active). Same read-out and setting: next, `C[C@@]12C(=O)OC(=O)[C@@]1(C)[C@@H]1CC[C@@H]2O1`: 31.6 µM (active); `C#CCCCCCCCCCCCCCCCC(=O)O`: 6.31 µM (active).

Take `O=C(Nc1ccccc1)[C@@]12C[C@@H]1/C(=N/O)c1ccccc1O2`: the Potency is 2.51 µM (active). Same read-out and setting: next, `CC(C)NC[C@H](O)c1ccc2ccccc2c1`: 10 µM (active) and 12.6 µM (active).

In the case of `Clc1ccccc1CNCC1CCC(CNCc2ccccc2Cl)CC1` (stereo not given), the “activity change, negative = inhibition” value is -6.8%. In the case of `O=C(Cc1ccccc1)Nc1nc2ccc(Cl)cc2c2nc(-c3ccco3)nn12`, the Potency is 0.2 µM (active).

Turning to `CC[C@H](C)N(C)C(=O)c1cc2ccccc2c(-c2ccccc2Cl)n1`, the Potency result is “inactive”. As to `O=C(c1c(O)c2ccc(Cl)cc2[nH]c1=O)C1CC1`, the Potency is 0.0794 µM (active). On to `Cc1noc(NS(=O)(=O)c2cccc3c(N(C)C)cccc23)c1C`, for which the “activity change, negative = inhibition” value was -11.1%. The same measure, in the same setting: next, `COCCNC(=O)COc1ccc(OCCNC[C@@H](O)COc2ccccc2)cc1`: -35.6%.

With `CCC(=O)O[C@H](CC(=O)O)C[N+](C)(C)C`, the “activity change, negative = inhibition” value is 5.5%.

Consider `S=C(S)O[C@@H]1C[C@@H]2C[C@H]1[C@@H]1CCC[C@H]21`, for which the Potency result is “inactive”. For `O=C1CC[C@H](N2C(=O)c3ccccc3C2=O)C(=O)N1`, the Potency result was “inactive”. On the same count and under the same terms, the value for `NC(N)=NN=Cc1c(Cl)cccc1Cl` was 7.94 µM (active) and 3.98 µM (active) and 2 µM (active); that for `CCC(=O)N[C@@H]1CCc2cccc(OC)c2C1` was 12.6 µM (active). On to `NC1(C(=O)O)C[C@H](C(=O)O)[C@H](C(=O)O)C1` (stereo not given in full), for which the “activity change, negative = inhibition” value is -16.8%. Still for that read-out and setting: the value for `Cc1c2oc3c(C)ccc(C(=O)N[C@@H]4C(=O)N[C@@H](C(C)C)C(=O)N5CCC[C@@H]5C(=O)N(C)CC(=O)N(C)[C@@H](C(C)C)C(=O)O[C@H]4C)c3nc-2c(C(=O)N[C@@H]2C(=O)N[C@@H](C(C)C)C(=O)N3CCC[C@@H]3C(=O)N(C)CC(=O)N(C)[C@@H](C(C)C)C(=O)O[C@H]2C)c(N)c1=O` (I: [aThr]V[dP][Sar][NMeV] / II: [aThr]V[dP][Sar][NMeV]; ester I:1-I:C, II:1-II:C; linker I:N-II:N via Actinocin(9to1)) was -34.7%. For `CC[C@](N)(CCC(=O)O)C(=O)O`, the Potency was 20 µM (active).

Turning to `C[C@@H](NCc1cc(Br)cc2[nH]c(=O)c(=O)[nH]c12)P(=O)(O)O`, the “activity change, negative = inhibition” value was -9.6%.

Take `CCCCC#Cc1nc(NC)c2ncn([C@@H]3O[C@@H](CO)[C@H](O)[C@H]3O)c2n1`: the Potency is 31.6 µM (active). For `c1ccc2oc(C3=NCCN3)cc2c1`, the Potency is 5.01 µM (active). Still for that read-out and setting: next, `CNCCCCCCCCSc1nc(C(C)C)ccc1C(=O)c1cccs1`: 31.6 µM (active). Still for that read-out and setting: next, `CCN(CC)CCOC(=O)C1(c2ccc([N+](=O)[O-])cc2)CCCC1`: 3.98 µM (active) and 3.16 µM (active); `O=C(OCCN1CCCCC1)c1c[nH]c2ccccc12`: 12.6 µM (active) and 15.8 µM (active). Same read-out and setting: next, `c1ccc2cc(C3=NCCN3)ncc2c1`: 0.501 µM (active); `Cc1nc2c(O)cccc2c(=O)[nH]1`: 15.8 µM (active). Turning to `C[C@H]1C=C2C=C[C@H](C)[C@H](CC[C@@H]3C[C@@H](O)CC(=O)O3)[C@H]2[C@@H](OC(=O)[C@@H](C)CCO)C1`, the Potency was 31.6 µM (active). On the same count and under the same terms, the value for `COc1cc(N)c(Cl)cc1C(=O)N[C@H]1CCN(CCCOc2ccc(F)cc2)C[C@@H]1OC` was 25.1 µM (active); that for `c1ccc2sc(N3CCN(Cc4ccc5c(c4)OCO5)CC3)nc2c1` was 1 µM (active); that for `COc1ccc(OC)c2c(=S)c3ccccc3[nH]c12` was 0.0631 µM (active).
